# Source: PubChem BioAssay AID624273 (Broad Institute, 2012)
# Hit rate of the full screen: of about 1,000 compounds, about 230 (23%) were called active. Inconclusive results (about 1%) are left out. Some of the results follow. Results with a measured potency or affinity are listed apart. Values without a mark were called inactive. The rule behind the calls is not given here.
# Biological target: Long-chain-fatty-acid--AMP ligase FadD28 (Mycobacterium tuberculosis (strain ATCC 25618 / H37Rv)) (UniProt P9WQ59)
# Assay: inhibitors of FadD28 bisubstrate probe binding, dose response, biochemical, fluorescence polarization, cherry-pick (AID 624273)
# Settings: series mostly up to 50 µM; activity change, negative = inhibition: at the top concentration
# Long-chain-fatty-acid--AMP ligase FadD28 (Mycobacterium tuberculosis (strain ATCC 25618 / H37Rv)), sequence (P9WQ59 whole entry, looked up): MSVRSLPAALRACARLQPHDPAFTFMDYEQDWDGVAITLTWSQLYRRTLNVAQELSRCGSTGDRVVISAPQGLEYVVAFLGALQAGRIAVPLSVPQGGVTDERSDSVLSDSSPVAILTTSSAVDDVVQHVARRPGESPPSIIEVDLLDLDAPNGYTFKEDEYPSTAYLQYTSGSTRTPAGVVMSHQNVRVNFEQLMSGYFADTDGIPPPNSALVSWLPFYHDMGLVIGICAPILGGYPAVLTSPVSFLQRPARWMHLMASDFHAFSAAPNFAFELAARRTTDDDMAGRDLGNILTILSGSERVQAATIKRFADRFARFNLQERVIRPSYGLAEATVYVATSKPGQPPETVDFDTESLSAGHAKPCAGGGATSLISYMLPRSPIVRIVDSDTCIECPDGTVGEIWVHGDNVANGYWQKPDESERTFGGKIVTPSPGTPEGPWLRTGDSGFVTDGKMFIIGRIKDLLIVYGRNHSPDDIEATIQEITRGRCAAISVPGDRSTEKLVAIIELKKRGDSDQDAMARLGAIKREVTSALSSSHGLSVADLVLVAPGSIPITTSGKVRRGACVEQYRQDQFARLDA
row,Compound,"activity change, negative = inhibition"
1,C[C@@H]1CN([C@H](C)CO)C(=O)c2cc(NC(=O)Nc3ccc(C(F)(F)F)cc3)ccc2O[C@H]1CN(C)S(=O)(=O)c1ccccc1,-3.14%
2,N#CCCN(CCC#N)C(=O)C1c2ccccc2Oc2ccccc21,-14.3%
3,CCCCCCn1cc(C(=O)O)c(=O)c2cc(F)c(N3CCN(C)CC3)cc21,-6.74%
4,O=C(NNC(=O)C1CC=CCC1)c1ccccc1Cl (stereo not given),-7.49%
5,COc1ccc(CCNC(=O)CSc2nc3[nH]ncc3c(=O)n2-c2ccc(Cl)cc2Cl)cc1OC,6.51%
6,O=C(CSc1nnc(CNc2ccc(Cl)cc2)o1)Nc1nc2c(s1)CCCC2,-4.67%
7,COCC(C)N=Cc1c(O)[nH]c2ccccc12 (stereo not given),-3.22%
8,CC1=C(C(=O)OCCCBr)C(c2ccc3c(c2)OCO3)NC(=O)N1 (stereo not given),7.23%
9,CN1CC(C(=O)c2ccc(Cl)cc2)C(c2ccc(N(C)C)cc2)C1 (stereo not given),-12.5%
10,CC(=O)Oc1ccc(-c2nc(-c3cccnc3)no2)cc1,-0.647%
11,COc1ncnc(-c2ccccc2)c1-c1ccccc1,-5.28%
12,COCC(=O)Nc1ccc(Br)cc1C,-4.66%
13,COc1ccc(C(=O)Nc2ccncc2)cc1OC,-2.23%
14,COc1cc(/C=N/n2c(COc3ccccc3)n[nH]c2=S)cc(OC)c1OC(C)=O,-3.5%
15,COc1ccc(/C=C2\SC(=O)N(CC(=O)Nc3ccccc3O)C2=O)cc1OC,-6.42%
16,O=C(CN1C(=O)/C(=C/c2ccco2)SC1=S)NC1CCS(=O)(=O)C1 (stereo not given),-10.4%
17,O=C(NCCS(=O)(=O)N1CCN(c2cccc(Cl)c2)CC1)c1cc(=O)c2ccccc2o1,1.84%
18,COc1cc2cc(C(N)=O)c(N)nc2cc1OC,-1.59%
19,Cc1nc(-c2cccs2)ccc1C(=O)O,-6.58%
20,COCCCNC(=S)N/N=C/c1cccc(OC)c1O,-6.99%
21,O=[N+]([O-])c1cccc(/C=N/n2c(C3CCCCC3)n[nH]c2=S)c1,-19.2%
22,CC1CCN(S(=O)(=O)c2ccc(C(=O)Nc3nnc(C4=COCCO4)o3)cc2)CC1,6.34%
23,O=C(COC(=O)c1cccc(S(=O)(=O)N2CCCC2)c1)Nc1cccc(Br)c1,-1.15%
24,CCN(CC)S(=O)(=O)c1ccc(NC(=O)COC(=O)c2ccc(Br)o2)cc1,-9.9%
25,O=C(CSc1nnnn1-c1ccccc1)Nc1nsc(-c2ccc(Cl)cc2)n1,1.71%
26,Cc1cc(S(=O)(=O)N(Cc2cccs2)Cc2ccccc2F)ccc1-n1cnnn1,-3.2%
27,CCNS(=O)(=O)c1cc(OC)c(Cl)cc1OC,-4.8%

row,Compound,"activity change, negative = inhibition"
1,O=C(Nc1nc(COc2ccccc2)cs1)c1ccccc1F,-18.3%
2,COc1ccc(CNC(=O)CN(Cc2ccc(OC)cc2)C(=O)CCC(=O)Nc2nccs2)cc1,0.987%
3,COc1cc(Cl)ccc1NC(=O)COc1ccccc1C(=O)N1CCN(c2ccc(O)cc2)CC1,-2.05%
4,CCCN1C(=O)c2ccccc2NC1c1ccc(Cl)cc1 (stereo not given),-1.06%
5,CC(=O)c1cccc(NC(=O)CN(c2cccc(F)c2)S(C)(=O)=O)c1,3.17%
6,COc1ccc(CNC(=O)COc2ccc(OC)cc2)cc1,-4.06%
7,COc1cccc(CNC(=O)CN(C)S(=O)(=O)c2cnc[nH]2)c1,-2.62%
8,COc1cnc(-c2cccc(C(F)(F)F)c2)c(NC(=O)c2cc3ccccc3s2)n1,-0.128%
9,COc1cccc(-c2cc(C(=O)Nc3ccncc3)c3ccccc3n2)c1,4.9%
10,CCOc1ccc(N=Nc2c(C)[nH]n(-c3ccccc3)c2=O)cc1,-5.21%
11,O/N=C1\CC/C(=N\O)c2nn(-c3ccccc3Cl)nc21,-1.62%
12,O=C(CN1C(=O)NC2NC(=O)NC21)NC1CCCCC1 (stereo not given),-5.35%
13,Cc1ccc(C(=O)COC(=O)c2cccc(NC(=O)c3ccc([N+](=O)[O-])cc3[N+](=O)[O-])c2)cc1,-3.42% [at 16 µM]
14,COc1ccc(C(=O)/C(C#N)=N/Nc2cccc([N+](=O)[O-])c2)cc1,-8.25%
15,N#Cc1c(-c2ccccc2)c(-c2ccccc2)nn(CC(=O)NNC(=O)Nc2ccc(Cl)c(Cl)c2)c1=O,-10.7%
16,N/C(=N\OC(=O)COc1ccc2ccccc2c1)c1ccncc1,-14%
17,COC(=O)c1c(-c2ccc(C)cc2)csc1NC(=O)C1CC=CCC1C(=O)O (stereo not given),11.9%
18,Cc1ccc([N+](=O)[O-])cc1N=Nc1c(-c2ccc([N+](=O)[O-])cc2)[nH]n(C(N)=S)c1=O,0.54%
19,CCc1noc(C)c1C(=O)Nc1cc(S(=O)(=O)N2CCOCC2)ccc1OC(C)C,-11.1%
20,CCOC(=O)N1CCN(C2CC(=O)N(c3ccc(F)cc3)C2=O)CC1 (stereo not given),-8.96%
21,C[C@@H]1CN([C@H](C)CO)C(=O)c2cc(NC(=O)Nc3ccc(C(F)(F)F)cc3)ccc2O[C@H]1CN(C)S(=O)(=O)c1ccc(Cl)cc1,-1.46%
22,Cc1cc(=O)oc2c(CN3CCN(CCO)CC3)c(O)ccc12,-6.12%
23,Cc1cccc(C(=O)NNS(=O)(=O)c2ccc(F)cc2)c1O,-20.4%
24,O=C(NNC(=O)c1ccc([N+](=O)[O-])cc1)c1ccc(NS(=O)(=O)c2cccs2)cc1,-2.28%
25,COc1cc(NC(=O)COC(=O)CC2CC3CCC2C3)cc(OC)c1 (stereo not given),-13.2%
26,CCSc1ccccc1C(=O)Nc1cc(C)on1,-5.14%
27,COC(=O)c1cc(C(=O)OCC(=O)NC2CCCC2)cc([N+](=O)[O-])c1,-1.93%

row,Compound,"activity change, negative = inhibition"
1,COc1cccc(C(=O)OCC(=O)NC(=O)NC2CCCC2)c1O,-9.96%
2,CC(=O)NC(CCS(C)(=O)=O)C(=O)N1CCc2ccccc21 (stereo not given),-7.29%
3,COc1cccc(OCc2cc(C(=O)N(C)CCOc3ccc(C)cc3)no2)c1,-4.38%
4,CC(C)=NOc1cc(NC(=O)CCl)cc([N+](=O)[O-])c1,1.51%
5,C/C(=N\NC(=O)COc1ccccc1)c1ccc(O)cc1,-3.89%
6,Nc1nnnn1/N=C/c1cc(Cl)cc(Cl)c1O,-12.6%
7,O=C(O)Cn1c2ccccc2c2n[nH]c(=S)nc21,-4.23%
8,CCOC(=O)c1cc(NC(=O)c2ccc(Cl)cc2)c(=O)n2c1oc1ccc(Cl)cc12,-3.91%
9,S=c1nc[nH]c2c1sc1nc(-c3ccccc3)c3c(c12)CCCC3,-9.92%
10,CCn1c(SCC(=O)Nc2ccc(N3CCOCC3)cc2)nnc1-c1ccncc1,-6.22%
11,Cc1ccc(C)c(NS(=O)(=O)c2ccc(NC(=O)CSc3ccc(Cl)cc3)cc2)c1,1.79%
12,Cc1ccc(OCc2nc(-c3ccccn3)no2)cc1,-10.9%
13,COc1ccc(CCNC(=O)c2ccc(NS(=O)(=O)c3ccc4[nH]c(=O)[nH]c4c3)cc2)cc1,1.58%
14,COc1ccc(CCNC(=O)c2ccccc2NS(=O)(=O)c2c(F)cccc2F)cc1,-11.5%
15,CCC(C)(C)NC(=O)CN(C(=O)CCC(=O)Nc1nccs1)c1ccc2c(c1)OCO2,-2.29%
16,COc1ccc(COc2ccc3c(C)cc(=O)oc3c2)cc1,2.11%
17,CCOC(=O)c1ccc(NC(=O)c2nc[nH]c2C(=O)N(CC)CC)cc1,-3.82%
18,Cc1ccc(S(=O)(=O)N(C)CC(=O)OCC(=O)NC(=O)Nc2ccc3c(c2)OCCO3)cc1,-15.2%
19,COc1ccc(S(=O)(=O)N2CCC(C(=O)NCCC(=O)NCc3ccncc3)CC2)cc1,-5.1%
20,Cc1ccc(C)c(NC(=O)C(CC(=O)O)Cc2ccccc2)c1 (stereo not given),4.67%
21,O=C(NC(Cc1ccccc1)C(=O)O)C1CCN(S(=O)(=O)c2ccccc2C(F)(F)F)CC1 (stereo not given),-4.71%
22,COC(=O)[C@H](Cc1ccccc1)NC(=O)NCc1ccc(C)cc1,-8.21%
23,O=C(NCc1ccc(F)cc1)C(Cc1ccccc1)NS(=O)(=O)c1cccs1 (stereo not given),-0.603%
24,C[C@H](CO)N1C[C@H](C)[C@H](CN(C)S(=O)(=O)c2cn(C)cn2)Oc2ccc(NC(=O)Nc3ccc(C(F)(F)F)cc3)cc2CC1=O,2.87%
25,NC(Cc1ccccc1)c1nn[nH]n1 (stereo not given),-6.01%
26,CN1CCN(NC(=O)c2ccc(S(=O)(=O)N3CCCCCC3)cc2)CC1,2.84%
27,O=C(O)c1cc2ccccc2cc1Nc1ccccc1,-13.8%

row,Compound,"activity change, negative = inhibition"
1,CC(=O)c1ccc(Oc2cc(-c3ccccc3)nc(-c3ccccc3)n2)cc1,-5.3%
2,CCN(CC)CCCn1c(=S)[nH]c2cc(Cl)ccc2c1=O,-6.33%
3,COC1=CC(=O)OC(CCc2ccc3c(c2)OCO3)C1 (stereo not given),2.47%
4,Cc1ccc(C(=O)n2nc(C#N)c(C#N)c2N)cc1,-4.3%
5,N#Cc1ccc(OCC(=O)OCC(=O)Nc2ccc(N3CCOCC3)cc2)cc1,-5.79%
6,CC(=O)N1CCN(c2ccc(NC(=O)c3ccc(C(C)(C)C)cc3)cc2)CC1,-6.95%
7,O=C(Sc1ccc(Cl)cc1)c1ccccn1,-4.7%
8,O=[N+]([O-])c1ccc(N2CCCCCC2)c2nonc12,-8.88%
9,Cn1c(N)c(S(=O)(=O)N2CCN(c3ccccc3Cl)CC2)c(=O)n(C)c1=O,-8.51%
10,CCc1c(C)sc(NC(=O)C2CC2c2ccccc2)c1C(N)=O (stereo not given),-0.5%
11,O=C(/C=C/c1ccc([N+](=O)[O-])cc1)/C=C/c1ccco1,-4.48%
12,Cc1c(C(=O)C(=O)N2c3ccccc3CC2C)c2ccccc2n1C (stereo not given),-0.858%
13,C=CCn1c(C)csc1=Nc1ccc(C(C)=O)cc1,-4.17%
14,O=C(c1cccc(S(=O)(=O)N2CCN(c3ccccc3)CC2)c1)N1CCCCCCC1,-6.53%
15,Cc1ccccc1-c1nnc(-c2cccc3ccccc23)o1,-3.76%
16,COc1ccc(C)cc1NC(=O)CSc1nnc(-c2ccc(Br)cc2)o1,-0.706%
17,CCc1cccc(NC(=O)COC(=O)/C=C/c2cccs2)c1,2.6%
18,COc1ccc(C(=O)c2ccsc2N)cc1,-3.79%
19,Cc1ccc(OCCCN2CCOCC2)cc1,-0.236%
20,Cc1ccc(S(=O)(=O)/N=C2\C=C(Nc3ccc(O)cc3)C(=O)c3ccccc32)cc1,-11.4%
21,CCc1nnc(NC(=O)CSc2ncnc3c2oc2ccccc23)s1,-2.91%
22,O=C(COC(=O)c1cc(S(=O)(=O)Nc2ccccc2Cl)ccc1O)Nc1nc2ccccc2s1,-2.04%
23,O=C(CSc1nnc(Cc2ccccc2)n1-c1ccccc1)NNC(=O)Cc1ccccc1,-1.66%
24,O=C(COC(=O)c1ccc(NS(=O)(=O)c2cccs2)cc1O)Nc1nc2ccccc2s1,-4.46%
